Among the data in the OligoGym collection are sensor-assay potency score (higher = more potent) values, retold here.
Further: reference of the scale not given here.

The target of one test is SLC34A1. As to the kind of experiment: pooled miR-30 sensor sort-seq; sequence = guide strand. Conditions: shRNA.
In turn, TTGACTAGGAGGATGAGGCAGG yielded a sensor-assay potency score (higher = more potent) of 0.548.
Same read-out and setting: under TGGACCACGAAGGTCATGCTGG stands -0.818.
Same read-out and setting: the result for TTGAGCATCTTGACTAGGAGGA reads 0.961; that for TCTGTGATGATCTTGAGCAGGT, 0.374.
In the case of TTCAGGGAGTGCATCCAGCGAG, the sensor-assay potency score (higher = more potent) was -0.619.
On the same count and under the same terms, under TTGGAACCCAGTGTGAGCGGGT stands 0.313.
Sequence TTAAAGCAGTCATGCACCGTGG had a sensor-assay potency score (higher = more potent) of -0.651.
The same measure, in the same setting: the result for TTGATGAGCACCACGAAGGCCA reads -0.0356.

For another test, the target named is SLC35D2. Described as above. Conditions: shRNA.
Consider TAGGATAAACACAACATTCTTC, for which the sensor-assay potency score (higher = more potent) came out at 0.0517.
The same measure, in the same setting: under TAGCTGCACAGAACCGTGGAGT stands -0.729; under TAAACTGAAACAACTGGCCCTT, 0.105; under TATAGTATCATTATGGTGGCTG, 0.443.
Still for that read-out and setting: under TAATAGCTGCACAGAACCGTGG stands -0.868; under TTGTGCTTGATAATCCACTTAT, -0.388.
On the same count and under the same terms, under TTAGCTTGGACACATATAGTAT stands -0.569.
With TACATTTCTTGAGACTGCCATT, the sensor-assay potency score (higher = more potent) is -1.38.
The sequence TTAACTAATTTTATTAGACTAA came in with a sensor-assay potency score (higher = more potent) of -1.13.
On the same count and under the same terms, under TAGACTAAAGACATGTCTGTTT stands -0.123; under TTACTTGTGCTTGATAATCCAC, -0.229; under TTTCTTATCAAAATCAGGGAAG, -0.741.

A further test deals with SLC38A11. The test is described as above. The conditions noted are these: shRNA.
On to TTGAGTATTTGTAATAGCCATG, for which the sensor-assay potency score (higher = more potent) was -1.21.
For the sequence TTTTATTGACCAAAGACTGGTA, the sensor-assay potency score (higher = more potent) is -0.145.
On the same count and under the same terms, the result for TACAACAATGTGGAAAACCGAT reads -0.853; that for TCAAGTATCCACATGTAGCAAA, -0.803; that for TTCTAGAGAACTGTAAACTAAG, -0.917.
In turn, TTGAGTTCTAGAACTATCCCGA gave a sensor-assay potency score (higher = more potent) of 0.433.
The same measure, in the same setting: under TAATTTTCAAATAAGTCCCCTT stands 0.231.
TTAAAGTAGAAAGTTGTGTTGT registered a sensor-assay potency score (higher = more potent) of 0.823.
As to TAAACCTGTAGAGATGAGGGAG, the sensor-assay potency score (higher = more potent) stood at 0.481.
Regarding TTTATCAATAAAACAAGGGAAA, the sensor-assay potency score (higher = more potent) is -1.2.
As to TTGTGTTGTCTGCTGAACATGA, the sensor-assay potency score (higher = more potent) was -0.294.
The same measure, in the same setting: under TCTGCTGAACATGAGACTCTGA stands 0.182.

The target of the next test is SLC39A12. The test is described as above. The conditions noted are these: shRNA.
Sequence TTTTTGATACAAGTACTTCTGG showed a sensor-assay potency score (higher = more potent) of 0.0669.
On the same count and under the same terms, the result for TAGAAATATCTCCACCAGCTGC reads -1.07; that for TTGCTTGTCACTTAACTTGCTT, -0.0821; that for TTGTGTTTGAACATGAGTCATT, -0.725.
Same read-out and setting: under TTGCAGTTGATTTTACTCCAAC stands -1.11; under TTTGATACAAGTACTTCTGGTC, 0.47.
Still for that read-out and setting: the result for TGACACAAGATAGCAATCGTAG reads -0.876.
On to TGAAGAACAGATCTCTTCCTGA, for which the sensor-assay potency score (higher = more potent) was found to be 0.419.
